Source: PubChem (several laboratories)
CHT block: human CHT choline transport inhibition. 310,000 tested, 0.86% active. B-score at 10 µM. Q9GZV3. AID 488975. CHT-expressing cells, membrane potential dye, choline response; stronger effect = lower value;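 active means B-score over 3 SD under the library average, and starting fluorescence ratio not unusually high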;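 further: choline stimulus applied at its EC90 after an EC20 pre-addition; B-score computed on integrated fluorescence ratio after choline addition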
Target sequence (Q9GZV3 whole entry, looked up): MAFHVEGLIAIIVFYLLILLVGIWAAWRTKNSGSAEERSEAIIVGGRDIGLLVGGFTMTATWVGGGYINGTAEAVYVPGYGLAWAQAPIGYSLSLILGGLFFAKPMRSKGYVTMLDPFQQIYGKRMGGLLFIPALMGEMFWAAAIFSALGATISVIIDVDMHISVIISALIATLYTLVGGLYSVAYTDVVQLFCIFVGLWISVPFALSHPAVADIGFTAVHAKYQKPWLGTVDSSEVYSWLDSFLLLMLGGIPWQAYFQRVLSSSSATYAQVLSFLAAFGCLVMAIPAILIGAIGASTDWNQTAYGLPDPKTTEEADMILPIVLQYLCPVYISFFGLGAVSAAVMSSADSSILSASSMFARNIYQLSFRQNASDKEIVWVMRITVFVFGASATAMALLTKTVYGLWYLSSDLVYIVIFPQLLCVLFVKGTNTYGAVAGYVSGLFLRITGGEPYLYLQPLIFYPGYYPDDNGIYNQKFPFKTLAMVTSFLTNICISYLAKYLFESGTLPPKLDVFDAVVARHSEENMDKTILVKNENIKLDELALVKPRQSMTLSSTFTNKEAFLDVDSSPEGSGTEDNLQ
TAG inh: triacylglycerol accumulation inhibition | H9c2 cells, Nile Red lipid (TAG) fluorescence; cells loaded with 200 µM oleic acid | inhibition, % at 12.5 µM | 230,000 tested, 0.66% active;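 active means pattern-corrected inhibition of lipid staining of at least 50% with the nuclear-stain viability signal not falling by more than 50%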;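 further: 0% = DMSO wells and 100% = triacsin C control wells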
CHT allo act: allosteric activators of human choline transporter CHT; CHT-expressing cells, membrane potential dye, choline EC20; stronger effect = higher value; LV-AA mutant CHT in HEK293 cells; 310,000 tested, 0.49% active; Q9GZV3; B-score at 10 µM;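 active means initial fluorescence not abnormally high and integrated response B-score, plate-corrected, over 3 SD above library mean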
Kir21 block: blocks the mouse Kir2.1 inward-rectifier potassium channel | HEK293-Kir2.1, FluxOR thallium flux fluorescence; stronger effect = lower value | AID 1672 | P35561 | B-score at 10 µM | 310,000 tested, 0.85% active;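 active means fluorescence ratio B-score at or below minus 3 SD of library scores, with starting-brightness B-score within 2 SD, cut at about -4.2 in these data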;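 further: channel flux triggered by added potassium and thallium sulfate stimulus; B-score of peak minus minimum fluorescence over baseline after thallium stimulus; more negative B-score means stronger Kir2.1 block with less thallium influx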
H9c2 TAG conf: triacylglycerol accumulation inhibition, confirmation; H9c2 lipid accumulation, Nile Red fluorescence; cells loaded with 200 µM oleic acid; 990 tested, 71% active; inhibition, % at 12.5 µM; AID 651629; shares compounds with TAG inh;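 active means mean inhibition across replicates of 40% or more; inactive means mean inhibition below 40%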;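 further: plate controls were DMSO only wells for no effect and Triacsin C treated wells for full effect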
An asterisk follows results filed as active; i = inactive; . = not tested or not shown. An excerpt weighted towards active compounds, which were near 2% of everything screened.

SMILES | CHT block | TAG inh | CHT allo act | Kir21 block | H9c2 TAG conf
COC(=O)c1ccc(NC(=O)COc2ccc(C3C(C#N)=C(N)Oc4c3ccc3ccccc43)cc2OC)cc1 (configuration not stated) | i | 50.4* | i | 1.73 | 24.0
COc1ccccc1Nc1nnc(SCC(=O)Nc2nc(-c3ccc(F)cc3)cs2)s1 | i | 51.3* | i | 1.3 | 57.4*
Nc1c(N(CCCO)C(=O)C2CCCCC2)c(=O)[nH]c(=O)n1Cc1ccccc1 | . | 14.8 | . | . | .
CCC1=C2CC[C@H]3C(=O)NC(=O)[C@H]3[C@H]2[C@@]2(Cc3ccccc3)C(=NCC(=O)OC)OC(=O)N2C1=O | i | -7.9 | i | . | .
COc1ccc(NC(=O)C2(C)Cc3c(-c4cccc(NC(C)=O)c4)ccnc3O2)cn1 (configuration not stated) | . | 58.0* | . | . | 52.5*
COCCCNC(=O)c1ccc2sc(C3=C[C@@H](O)[C@@H](O)[C@@H](CO)O3)nc2c1 | . | -11.2 | . | . | .
CCOCCC(=O)Nc1ccc2c(c1)c(=O)n(C)n2C/C=C/c1ccccc1 | . | 53.4* | . | . | 49.3*
CC(NC(=O)c1cc(=O)[nH]c2ccccc12)c1ccccc1 (configuration not stated) | i | 10.0 | i | 2.01 | .
COc1ccc(C(=O)OCC(O)COC(=O)c2ccc(OC)cc2)cc1 | i | -2.5 | i | -0.54 | .
O=C(CC1C[C@H](C(=O)N2CCOCC2)[C@@]2(CCC3CCCC3)c3[nH]c4ccccc4c3CCN2C1=O)NCC12CC3CC(CC(C3)C1)C2 (some centres not stated) | . | 60.6* | . | . | 55.8*
CC(C)CN(C#N)c1nc(N2CCOCC2)nc(N2CCOCC2)n1 | i | 61.8* | i | -0.56 | 44.6*
O=C(Nc1ccc2oc(-c3cccnc3)nc2c1)c1cc2ccccc2o1 | i | 51.9* | i | -1.06 | 24.6
Cc1csc(NC(=O)C(C)Oc2ccc(Cl)cc2C)n1 (configuration not stated) | . | 0.4 | . | . | .
CCOC(=O)c1cnc2ccccc2c1Nc1cccc(C(=O)O)c1 | i | -3.4 | i | 0.16 | .
COC(=O)[C@]1(CC(C)C)N[C@H](c2ccc(-c3ccc(OC)cc3)cc2)[C@@H]2C(=O)N(C)C(=O)[C@@H]21 | i | 54.1* | i | -0.48 | 35.8
COC(=O)C1=C(c2ccc(OC)cc2)OC(=O)C1(C)C | i | 60.5* | i | 0.21 | -3.2
CCOC(=O)c1cnc2ccc(OCC)cc2c1N1CCN(c2ccccc2)CC1 | i | 52.8* | i | 0.43 | 38.8
Cc1onc(-c2ccc(Cl)cc2Cl)c1-c1csc(N/N=C/c2ccccc2)n1 | i | 60.6* | i | 0.7 | 41.9*
CC(C)N(C(=O)[C@H]1C[C@H](CC(=O)NCc2cccc(C(F)(F)F)c2)C(=O)N2CCc3c([nH]c4ccc(Cl)cc34)[C@]12C)C(C)C | . | 56.5* | . | . | 82.0*
COc1ccc(C(=O)NCCS(=O)(=O)NCc2cccnc2)cc1 | i | 0.8 | i | 1.98 | .
COc1ccc(C(=O)Nc2cnn(Cc3c(F)cccc3Cl)c2)cc1OC | i | -7.4 | i | 0.41 | .
CCOc1cc2c(cc1O)CCC1C2CCC2(C)C(O)CCC12 (configuration not stated) | . | 73.0* | . | . | 57.4*
CC(Sc1nnc(-c2ccco2)n1N)C(=O)NCc1ccc2c(c1)OCO2 (configuration not stated) | . | -30.5 | . | . | .
Cc1c2cnn(CC(=O)NCCN3CCOCC3)c(=O)c2c(C)n1Cc1ccccc1 | i | 0.0 | i | -0.62 | .
COc1ccc(-c2cnnc(N/N=C/c3ccc(-c4ccc([N+](=O)[O-])cc4)o3)n2)cc1 | . | 63.2* | . | . | 61.0*
SMILES | CHT block | TAG inh | CHT allo act | Kir21 block | H9c2 TAG conf
CC(=O)c1cccc(-c2ccnc3c2CC(C(=O)NCc2ccco2)O3)c1 (configuration not stated) | . | 56.9* | . | . | 58.7*
COc1cc2c(cc1OC)C(c1cccc(Br)c1)NC(=O)C2 (configuration not stated) | i | -8.1 | i | -0.05 | .
CNc1nc2[nH]c(=O)c3c(c2s1)OC(N)=C(C#N)C3c1ccccc1 (configuration not stated) | i | . | i | -0.29 | .
O=C1CSC(c2ccccc2F)N1CCN1CCCCC1 (configuration not stated) | i | 20.4 | i | 1.47 | .
COC(=O)[C@]1(CC(C)C)N[C@H](c2ccc(-c3ccc(F)cc3)cc2)[C@@H]2C(=O)N(C)C(=O)[C@@H]21 | i | 55.6* | i | -0.76 | 43.3*
O=C(NC1CCCCC1)C(c1ccccc1)N(Cc1ccc2c(c1)OCO2)C(=O)c1cnsn1 (configuration not stated) | i | 59.3* | i | -0.65 | 41.3*
Nc1c(Cl)cc(-c2csc(N3CCCC3c3nc4cc(Cl)c(Cl)cc4n3CCCO)n2)cc1Cl (configuration not stated) | i | 71.4* | i | 0.12 | 79.2*
CCN(C(=S)NCc1ccccc1)c1cccc2ccccc12 | i | -4.2 | i | -2.04 | .
COc1ccc(NC(=O)C2(C)Cc3c(-c4cccc(C(N)=O)c4)ccnc3O2)cc1 (configuration not stated) | . | 60.8* | . | . | 53.1*
N/C(=N\OS(=O)(=O)c1ccc(Br)cc1)c1ccncc1 | i | . | i | 1.49 | .
